For 34 compounds, growth results are on record in PubChem BioAssay (NCI).

The panel holds about 83,000 compounds, 20% with a hit somewhere; the sample as a whole holds those more often.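 Each cell line was grown in a 96-well plate and treated with one concentration of compound for 48 hours. Values below 10 were considered active.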 Active and inactive are the calls of the source.

In this test the test system is UACC-257 melanoma. As to the kind of experiment: NCI-60 one-dose screen, 48 h (100 = growth as untreated, 0 = no growth, -100 = all killed). The conditions noted are these: 10 µM unless noted.
In the case of `CCCSc1nc(Nc2ccc(S(N)(=O)=O)cc2)c(C#N)c(-c2ccc(Cl)cc2)n1`, the growth was 54.8% (inactive). Turning to `CCCCSc1nc(Nc2ccc(S(N)(=O)=O)cc2)c(C#N)c(-c2ccc(Cl)cc2)n1`, the growth is 76% (inactive). Consider `Cn1cc(-c2cc3nc(-c4cn(C)c5ncccc45)cc(N)n3n2)c2ccccc21`, for which the growth was -49.7% (active). With `Cc1ccc(C2=NN(c3nc(-c4cc5ccccc5oc4=O)cs3)C(c3ccc(C)cc3)C2)cc1` (centres undefined) the figure was 112% (inactive); with `Cc1ccc2c(c1)nc(-c1ccccc1)n2CC(=O)N=Nc1c(O)[nH]c2ccc(Br)cc12`, -51.5% (active); with `O=C(Cn1nc(-c2ccccc2)ccc1=O)N/N=C/c1ccc(N2CCOCC2)cc1`, 99.2% (inactive). With `O=C(NN1C(=O)/C(=C/C=C/c2ccc([N+](=O)[O-])o2)SC1=S)c1ccc(Cl)cc1`, the growth is -93.3% (active). Regarding `CCCCSc1nc(Nc2ccc(S(N)(=O)=O)cc2)c(C#N)c(-c2cc(OC)c(OC)c(OC)c2)n1`, the growth was 61.7% (inactive). As for `COc1cc2c3c(n(CCCN4CCC[C@@H]4CO)c(=O)c2cc1OC)-c1cc2c(cc1C3=O)OCO2`, the growth was 71.2% (inactive). Regarding `Cn1cc(-c2cc(N)n3nc(-c4cn(C)c5ncc(Br)cc45)cc3n2)c2cc(Br)cnc21`, the growth is 60.3% (inactive). On to `Cn1cc(-c2cc(N)n3nc(-c4c[nH]c5ccccc45)cc3n2)c2cccnc21`, for which the growth was 92.3% (inactive).

For `CN(C)c1nc(NCCNS(=O)(=O)c2ccc(C3=Nc4c(N)nc(N)nc4NC(c4ccccc4)C3)cc2)nc(Nc2ccc(F)cc2)n1` (centres undefined), the growth is 70.8% (inactive). With `COc1ccc(-c2ccc(SCC(=O)NCCc3ccc(S(N)(=O)=O)cc3)nn2)cc1` the figure was 55.3% (inactive); with `O=C(CCN1C(=O)/C(=C/c2ccc(F)cc2)SC1=S)N1CCOCC1`, 52% (inactive); with `Cc1cc2nc3c4ccccc4n(CC4=NCCN4)c3nc2cc1C`, -44.4% (active). With `Cc1ccc(C(=O)NN2C(=O)/C(=C/C=C/c3ccc([N+](=O)[O-])o3)SC2=S)cc1`, the growth is -81.5% (active). In the case of `Cc1cc2nc3c([nH]c2cc1C)c1ccc(=O)cc1n3CCN(C)C`, the growth was 64% (inactive). In the case of `N/C(=N\c1nc2ccccc2s1)NC(=O)Nc1c(Cl)cccc1Cl`, the growth was 75.4% (inactive). For the compound `Brc1ccc(-c2n(Cc3ccc4ccccc4c3)c(-c3ccccc3)c(-c3ccccc3)[n+]2Cc2ccc3ccccc3c2)cc1`, the growth was -89.6% (active). With `C=C1CC[C@@H]2[C@]3(C)COC(c4cn[nH]c4-c4ccc(Br)cc4)O[C@@H]3CC[C@@]2(C)[C@@H]1C/C=C1/C(=O)OCC1O` (some centres undefined) the figure was -71.4% (active); with `COc1ccc(-c2nc3cc(C)ccc3n2CC(=O)N=Nc2c(O)[nH]c3ccc(Br)cc23)cc1`, 1.58% (active). `CC12CC[C@@H]3[C@]4(C)COC(c5cn[nH]c5-c5cccc(Br)c5)O[C@@H]4CC[C@@]3(C)[C@@H]1CC(C1=CCOC1=O)O2` (some centres undefined): the growth is 41.8% (inactive). For `COc1c(F)ccc(C(=O)Nc2ccc3nc(NC(=O)C4CCCN(S(=O)(=O)c5ccc(C#N)cc5)C4)sc3c2)c1F` (centres undefined), the growth was 87.1% (inactive).

In the case of `COc1ccc2c(c1)c(-c1cc3nc(-c4cn(C)c5ncccc45)cc(N)n3n1)cn2C`, the growth was -78.7% (active). In the case of `CC(=O)c1cc(C(=O)c2ccccc2)n2c1ccc1ccccc12`, the growth is 118% (inactive).

On to `COc1ccc2[nH]c(=O)c(CSc3nccc(-c4ccc(OC)c(OC)c4)n3)cc2c1`, for which the growth was 38.9% (inactive). Turning to `COc1ccc(NC(=O)Cn2c3c(sc2=O)[C@H]2[C@@H](O)[C@@H](O)[C@H](O)[C@@H]2CS3)cc1`, the growth was 102% (inactive).

Regarding `C=C1CCC2C3(C)COC(c4cccs4)OC3CCC2(C)C1CC(Sc1ccccc1)C1=CCOC1=O` (centres undefined), the growth was 95.6% (inactive). In the case of `CC1CN(c2oc(-c3ccc([N+](=O)[O-])cc3)nc2C#N)CC(C)O1` (centres undefined), the growth was 102% (inactive). On to `Cc1occc1C(=O)NN1C(=O)/C(=C/C=C/c2ccc([N+](=O)[O-])o2)SC1=S`, for which the growth is -44.5% (active). In the case of `N=C1N=C(SCc2nc3ccccc3[nH]2)NC(=O)/C1=C/c1ccc(Cl)cc1`, the growth is 106% (inactive). As to `O=C(NN1C(=O)/C(=C/C=C/c2ccc([N+](=O)[O-])o2)SC1=S)c1ccccc1O`, the growth is -85% (active). Consider `COc1ccc(-c2nc3cc(C)ccc3n2CC(=O)N=Nc2c(O)[nH]c3ccc(Cl)cc23)cc1`, for which the growth was -31.2% (active). In the case of `COC1=C[C@]23CCC(=O)N2CCc2cc4c(cc2[C@@H]3[C@@H]1OC(=O)[C@H](C)O)OCO4`, the growth is 27.9% (inactive).
